Screening data deposited in PubChem BioAssay by National Center for Advancing Translational Sciences (NCATS).
DT40 TDP1 CPT: DT40-hTDP1 cell growth loss with CPT; chicken DT40 Tdp1-/-;hTDP1 cells + 20 nM CPT, ATP luminescence, 48 h; Potency, µM (top dose mostly 46.2 µM), inactives show top-dose activity change, negative = growth inhibition, hits mostly inhibitors; 420,000 tested, 12% active; AID 686979; further: potency means the concentration at half of the fitted maximal effect; nearly all actives have a fitted effect of over 55% in size
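Chicken DT40 Tdp1-/- cells complemented with human TDP1, 400 cells/well, exposed to compounds plus 20 nM camptothecin for at least 48 h at 37 C; viability read as ATP content by CellTiter-Glo luminescence.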
IL1B secr inh: blocks inflammasome-driven IL-1 beta release. THP-1 LPS/ATP IL-1B secretion, AlphaLISA, 16 h; hits give low values. activity change, % at 57.5 µM. 360,000 tested, 4.7% active. AID 743279; in the data active means activity change below about -50%; inconclusive means mostly about -30% to -49%
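THP-1 cells pretreated 1 hr with compounds (up to 57.5 uM final), then stimulated with LPS (250 ng/mL final) plus ATP (1.25 mM final); secreted IL-1B measured by AlphaLISA after 16 hr, decreased signal indicating inhibition.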
DT40 TDP1 no CPT: qHTS for Inhibitors of human tyrosyl-DNA phosphodiesterase 1 (TDP1): qHTS in cells in absence of CPT | DT40 Tdp1-/- hTDP1 cells, no CPT, ATP luminescence, 48 h | Potency, µM (top dose mostly 46.2 µM), for inactives: at the highest dose activity change, negative = growth inhibition, most hits filed as inhibitors | 420,000 tested, 15% active; further: potency means the concentration at half of the fitted maximal effect; nearly all actives have a fitted effect of over 55% in size
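Chicken DT40 Tdp1-/- cells complemented with human TDP1, screened without camptothecin (DMSO vehicle only), 400 cells/well. Compounds pin-transferred, cells incubated at 37 °C for at least 48 hr. Growth read as ATP-dependent luminescence (CellTiter-Glo, 30 min at RT).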
VP16 counter: counter-screen for ROR gamma inhibitors: Gal4-VP16 reporter | 310,000 tested, 3.5% active | Potency, µM (highest dose often 53.6 µM), without a hit: at the top dose activity, negative = inhibition, most hits filed as inhibitors | Drosophila S2 Gal4-VP16 UAS-luciferase, luminescence, 20 h;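 further: Gal4-VP16 expression switched on by copper sulfate through the metallothionein promoter; potency means the concentration at half of the fitted maximal effect; nearly all actives have a fitted effect of over 50% in size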
ELG1 repair inh: blocks ELG1-dependent DNA repair in HEK293T cells | HEK293T ELG1-luciferase reporter, luminescence, 16 h; DNA damage induced by 5-fluorouridine | Potency, µM (top dose mostly 46.1 µM), without a hit: top-dose activity change, negative = inhibition, actives largely listed as inhibitors | 330,000 tested, 2.3% active | AID 504467; further: potency means the concentration at half of the fitted maximal effect; nearly all actives have a fitted effect of over 55% in size
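Step one: seed 2,000 cells per well. Step two: pin-transfer compound or DMSO alongside 5-fluorouridine. Step three: incubate 16 hr, 37 °C, 5% CO2. Step four: add ONE-Glo, wait 30 min, read luminescence.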
RORgamma inh: inhibitors of mouse ROR gamma transcriptional activity; 310,000 tested, 5.4% active; Drosophila S2 Gal4-RORgamma UAS-luciferase reporter, 20 h; Potency, µM (highest dose often 53.6 µM), for inactives: at the highest dose activity change, negative = inhibition, usual class: inhibitors; P51450; AID 2551; further: potency means the concentration at half of the fitted maximal effect; nearly all actives have a fitted effect of over 60% in size
Target sequence (P51450 whole entry, looked up, the tested form may be a part): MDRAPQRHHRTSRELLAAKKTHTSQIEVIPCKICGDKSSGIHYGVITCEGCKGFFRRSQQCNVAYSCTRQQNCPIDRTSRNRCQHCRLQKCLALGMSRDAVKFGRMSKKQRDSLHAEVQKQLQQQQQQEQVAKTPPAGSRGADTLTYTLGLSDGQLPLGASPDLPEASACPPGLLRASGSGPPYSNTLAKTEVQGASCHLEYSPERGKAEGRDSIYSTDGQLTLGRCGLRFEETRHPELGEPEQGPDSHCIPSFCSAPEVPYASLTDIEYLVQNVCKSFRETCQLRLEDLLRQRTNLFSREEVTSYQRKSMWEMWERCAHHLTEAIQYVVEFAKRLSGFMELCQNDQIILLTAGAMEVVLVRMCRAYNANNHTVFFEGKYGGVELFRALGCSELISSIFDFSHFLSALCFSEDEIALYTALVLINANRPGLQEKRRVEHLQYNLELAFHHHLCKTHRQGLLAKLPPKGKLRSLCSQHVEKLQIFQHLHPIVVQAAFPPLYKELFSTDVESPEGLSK
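Using a luciferase readout, inhibitors were identified by reduced reporter activity in Drosophila cells coexpressing a copper-inducible Gal4–ROR gamma fusion and UAS-driven Photinus luciferase, incubated 20 hr after 700 uM copper sulfate.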
* = called active by the depositor; ? = inconclusive; · = no result shown; [ ] = another dose, or the depositor's remark. Rows were chosen to be rich in hits. Some 21% of all compounds tested hit in one or more screens of this group. Unless noted, the call rests on the fitted dose curve; in most records, active means well fitted curve in the direction sought with a large enough effect; inconclusive means small, poorly fitted or top-dose-only effect, or another doubt; inactive means no such curve, though single readings can be large; an effect the other way counts as inactive or inconclusive. On the % scale 0 is the no-effect control and ±100 the full control effect.

SMILES	DT40 TDP1 CPT	IL1B secr inh	DT40 TDP1 no CPT	VP16 counter	ELG1 repair inh	RORgamma inh
Cc1ccccc1-c1nn2c(=O)cc(CN3CCN(C(=O)/C=C/c4ccccc4)CC3)nc2s1	16µM*	·	?	·	·	·
Nc1ccccc1SCC1CSc2nc3ccccc3c(=O)n21 (stereo unspecified)	-13%	15	-12%	3%	7%	?
CCC1CCCCN1C(=O)c1ccc2c(c1)N(Cc1cccc(Cl)c1)C(=O)c1ccccc1S2(=O)=O (stereo unspecified)	18µM*	·	16µM*	·	·	·
Cc1cc(C(=O)Cn2nnc3ccccc3c2=O)c(C)n1Cc1cccs1	29µM*	-11	18µM*	-88%	?	?
O=C(CN1C(=O)NC2(CCCC2)C1=O)OCCOc1ccccc1	?	-4	-17%	16%	13%	-7%
Cc1ccc(NC(=O)Nc2ccc(Cl)cc2)c(Br)c1	?	-21	23µM*	-9%	?	25%
CCN(CC)C(=O)CSc1cn(CC(=O)N2CCCCCC2)c2ccccc12	?	·	-27%	·	·	·
c1ccc(NN=C(c2ccccc2)c2cccs2)cc1	-7%	-14	21µM*	·	·	·
COc1cccc2c3c(c(C)nc12)CC(CO)O3 (stereo unspecified)	?	·	-19%[9.04 µM]	1%	·	0%
CCOc1cccc(C2C=C(c3ccc4c(c3)OCO4)NC(c3ccccc3Cl)N2)c1O (stereo unspecified)	?	·	11µM*	·	·	·
COc1cc(NC(=O)Cc2cccs2)cc(OC)c1	?	-2	18µM*	1%	2%	10%
CN(CC(=O)Nc1ccccc1Br)C(=O)C1CCN(C(=O)c2ccc(Cl)cc2)CC1	-5%	-7	-10%	·	·	·
O=C(/C=C/c1ccncc1)c1ccc(NC(=O)c2ccccc2F)cc1	4.1µM*	-104*	2.9µM*	?	?	?
O=[n+]1c2c(n([O-])c3ccccc31)CCCC2	-27%	33	-8%	0%	11%	2%
N#Cc1ccc(Nc2nc(-c3ccccc3)c(C(=O)c3ccccc3)s2)cc1	18µM*	-52*	23µM*	·	·	·
COC(=O)[C@@]1(Cc2ccccc2)[C@H]2c3cc(C(=O)N4CCCC4)n(CC4CC4)c3C[C@H]2CN1C(=O)c1ccccc1	·	·	·	-4%	·	12%
COc1ccc(CCC(=O)Nc2cc(S(=O)(=O)N3CCOCC3)ccc2OC(C)C)cc1	-4%	-25	5%	·	0%	·
CC1(C)C(c2cccs2)=[N+]([O-])C2(CCCCC/C2=N\O)N1O (stereo unspecified)	-14%	22	2%	-1%[0.365 µM]	7%	0%
CCOc1cc(OCC)cc(C(=O)Nc2cccc(-c3nc4ccccc4[nH]3)c2)c1	10µM*	·	6.5µM*	·	·	·
CCOC(=O)Cc1c(C)nc2c(-c3ccc(Cl)cc3)c(C)[nH]n2c1=O	23µM*	42	23µM*	6.3µM*	-4%	6.3µM*
Clc1ccc(CN2CCc3nc(N4CCN(c5ccccn5)CC4)ncc3C2)cc1	-20%	·	-20%	·	·	·
CCCC1=C(C(=O)OCC)C(c2ccc(N(C)C)cc2)n2ncnc2N1 (stereo unspecified)	?	17	26µM*	-6%	0%	-33%
Cc1cc(C)cc(NC(=O)CCCSc2nc3ccccc3[nH]2)c1	?	?	?	-4%	-13%	-2%
OCCCn1c(C2CCCN2c2nc(-c3ccc(Cl)cc3)cs2)nc2cc(Cl)c(Cl)cc21 (stereo unspecified)	?	-8	?	·	·	·
CCCC(=O)N1CCC1(C)C(=O)Nc1cc(OC)ccc1OC (stereo unspecified)	-26%	32	-3%	·	·	·
SMILES	DT40 TDP1 CPT	IL1B secr inh	DT40 TDP1 no CPT	VP16 counter	ELG1 repair inh	RORgamma inh
Cc1onc(-c2ccccc2)c1C(=O)N/N=C/c1cn(C)c2ccccc12	-24%	30	?	?	?	11µM*
CN(C)c1ncc2nc(-c3ccc(F)cc3)c(=O)n(-c3ccccc3)c2n1	-2%	·	28%	0%	·	13%
CN(C)c1nc2ncn(Cc3ccccc3)c2c(=O)[nH]1	-2%	2	28%	-14%	13%	-6%
Cc1ccc(-n2c3nc(=O)[nH]c(=O)c-3cc3c(C)nn(-c4ccccc4)c32)cc1C	-13%	·	-7%	·	·	·
Cc1ccc(NC(=O)C[n+]2cc(-c3ccccc3)n3c2CCC3)cc1	-1%	0	?	-1%	-2%	-3%
CCN(CC)S(=O)(=O)c1cccc(C(=O)NC(C(=O)NNC(=O)c2ccccc2F)C(C)C)c1 (stereo unspecified)	?	0	?	·	·	·
COc1ccccc1NC(=O)n1ncc2c(C)cccc21	-18%	·	-16%	·	·	·
CN(C)S(=O)(=O)N(CC(=O)NCCSCc1cccc(Cl)c1)c1ccccc1	?	·	23µM*	·	·	·
O=C1c2cccc3c(N4CCCCC4)ccc(c23)C(=O)N1c1ccc(O)cc1	?	-4	23µM*	-1%	0%	2%
CCOc1ccc(-n2c(SCC(=O)N3CCOCC3)nc3c([nH]c4ccccc43)c2=O)cc1	-17%	·	?	·	·	·
COc1ccc(-c2cc(C(=O)OCC(=O)Nc3cc(C)on3)c3ccccc3n2)cc1OC	-12%	5	-18%	-7%	-12%	-4%
CCSc1nnc(NC(=O)NC(CC)(C(F)(F)F)C(F)(F)F)s1	?	?	15µM*	?	?	-19%[10 µM]
CN(C)C=Nc1ncc2c3ccccc3n(Cc3ccccc3)c2c1C#N	-26%	-4	?	6%	-4%	-21%
CCCc1cc(=O)[nH]c(Nc2ccc(O)cc2)n1	-30%	25	?	-2%	-2%	0%
COc1cccc(NC(=O)C2(C)CCN2Cc2ccc3ccccc3c2)c1 (stereo unspecified)	?	6	?	·	·	·
O=C(/C(=N\Nc1ccc([N+](=O)[O-])cc1)Sc1nnnn1-c1ccccc1)c1ccccc1	?	0	?	?	-30%	?
CCOc1ccc(Cl)cc1-c1cc(C(=O)NCc2cc(C(F)(F)F)cc(C(F)(F)F)c2)[nH]n1	23µM*	0	?	·	·	·
CCOc1cc(N2CCOCC2)c(OCC)cc1NC(=O)CN1CCN(Cc2ccc3c(c2)OCO3)CC1	?	14	?	-1%	?	1%
CN(CC(=O)Nc1ccccc1Cl)C(=O)c1cccc(S(=O)(=O)N2CCN(c3ccccc3)CC2)c1	?	-20	?	·	·	·
Cc1ccc(S(=O)(=O)N(C)CCCC(=O)NCc2ccc3c(c2)OCO3)cc1	-15%	26	23µM*	-11%	-18%	-13%
O=c1c2cc3c(cc2n(Cc2ccc(Cl)cc2)c(=O)n1Cc1nc(-c2ccccc2)no1)OCO3	-7%	·	1%	·	·	·
